For 1 sequence, binding signal results are on record in paper PMC7862700, “An all-to-all approach to the identification of sequence-specific readers for epigenetic DNA modifications on cytosine”.

Experiment in all cases: DAPPL (digital affinity profiling via proximity ligation, sequencing); 10 mM Tris-HCl pH 7.5, 50 mM NaCl, 1 mM DTT, 4% glycerol, room temperature, 30 min; GST-TFs on glutathione beads, 16-mer random dsDNA library, 0.1% formaldehyde crosslink after washing; high values mean tight binding
One test deals with T1, FEV (Homo sapiens, UniProt Q99581 1-238).
T1 sequence: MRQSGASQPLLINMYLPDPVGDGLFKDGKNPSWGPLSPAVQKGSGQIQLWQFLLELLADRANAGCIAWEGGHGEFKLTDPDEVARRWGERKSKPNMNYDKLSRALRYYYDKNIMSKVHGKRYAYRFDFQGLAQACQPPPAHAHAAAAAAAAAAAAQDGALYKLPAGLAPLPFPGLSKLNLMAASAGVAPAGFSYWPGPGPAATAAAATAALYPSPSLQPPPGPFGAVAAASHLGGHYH
The following applies: protein: recombinant; tags: N-terminal GST; dsDNA, one strand shown. In a few lines:
(§1)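 Human transcription factors fused to GST were expressed in yeast, captured on glutathione beads, given DNA barcodes and pooled with a GST-only negative control. Pools were incubated with 200 nmole of a 16-mer random double-stranded DNA library in Tris/NaCl/DTT/glycerol buffer at room temperature for 30 min. They were then washed, crosslinked with 0.1% formaldehyde, proximity-ligated (BsaI/T4 ligase, 1 h, 37 °C), PCR-amplified and sequenced on an Illumina NextSeq500. Binding signal is each 6-mer's read frequency for a factor divided by its frequency for the GST control.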

For the next test, the target named is ETV5 (Homo sapiens, UniProt P41161 1-510). The conditions noted are these: protein: recombinant; tags: N-terminal GST; dsDNA, one strand shown. A digest of the protocol: as §1
ETV5, sequence (P41161 whole entry): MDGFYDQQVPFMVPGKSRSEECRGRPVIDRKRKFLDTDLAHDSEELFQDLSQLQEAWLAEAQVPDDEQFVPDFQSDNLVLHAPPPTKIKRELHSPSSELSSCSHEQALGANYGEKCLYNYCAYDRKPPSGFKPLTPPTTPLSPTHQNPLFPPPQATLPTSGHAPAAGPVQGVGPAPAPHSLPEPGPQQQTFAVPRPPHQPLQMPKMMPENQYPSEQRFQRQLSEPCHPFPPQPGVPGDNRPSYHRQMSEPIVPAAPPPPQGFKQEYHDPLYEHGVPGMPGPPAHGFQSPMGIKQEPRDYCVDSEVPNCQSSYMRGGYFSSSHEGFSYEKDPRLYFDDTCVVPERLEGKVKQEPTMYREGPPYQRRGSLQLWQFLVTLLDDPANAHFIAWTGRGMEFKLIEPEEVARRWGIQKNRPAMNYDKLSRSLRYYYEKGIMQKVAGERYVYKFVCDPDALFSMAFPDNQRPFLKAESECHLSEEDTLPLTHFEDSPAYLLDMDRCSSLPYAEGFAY
The target of a further test is HSF1 (Homo sapiens, UniProt Q00613 1-529). The following applies: protein: recombinant; tags: N-terminal GST; chain copies: 3; dsDNA, one strand shown. A digest of the protocol: as §1
HSF1, sequence (Q00613 whole entry): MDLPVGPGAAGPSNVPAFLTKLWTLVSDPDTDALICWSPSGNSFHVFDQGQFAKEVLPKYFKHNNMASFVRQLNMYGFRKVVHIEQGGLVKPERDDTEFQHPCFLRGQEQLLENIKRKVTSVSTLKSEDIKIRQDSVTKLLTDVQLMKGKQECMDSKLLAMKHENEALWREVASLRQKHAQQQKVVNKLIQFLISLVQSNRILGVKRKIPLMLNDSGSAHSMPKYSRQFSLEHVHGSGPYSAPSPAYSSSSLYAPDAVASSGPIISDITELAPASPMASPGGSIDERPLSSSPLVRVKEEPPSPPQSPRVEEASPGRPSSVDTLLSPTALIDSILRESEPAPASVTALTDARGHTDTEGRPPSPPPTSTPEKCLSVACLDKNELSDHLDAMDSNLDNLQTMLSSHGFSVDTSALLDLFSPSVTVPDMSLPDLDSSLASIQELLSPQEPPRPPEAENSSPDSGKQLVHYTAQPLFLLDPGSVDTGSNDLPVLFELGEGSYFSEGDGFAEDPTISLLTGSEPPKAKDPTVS
Another test has as its target T2, SPIC (Homo sapiens, UniProt Q8N5J4 1-248).
T2 sequence: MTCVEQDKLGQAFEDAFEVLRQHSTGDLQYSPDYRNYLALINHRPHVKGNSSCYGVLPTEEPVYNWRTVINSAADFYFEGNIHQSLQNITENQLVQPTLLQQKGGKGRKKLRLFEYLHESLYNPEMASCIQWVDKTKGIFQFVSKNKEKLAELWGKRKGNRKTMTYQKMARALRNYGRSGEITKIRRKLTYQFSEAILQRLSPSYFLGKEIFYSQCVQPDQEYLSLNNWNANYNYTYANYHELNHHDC
The conditions noted are these: protein: recombinant; tags: N-terminal GST; dsDNA, one strand shown. A digest of the protocol: as §1

A further test has as its target ELF4 (Homo sapiens, UniProt Q99607 1-663). The conditions noted are these: protein: recombinant; tags: N-terminal GST; dsDNA, one strand shown. A digest of the protocol:
as §1

A further test has as its target T3, ELK4 (Homo sapiens, UniProt P28324-2 1-405).
T3 sequence: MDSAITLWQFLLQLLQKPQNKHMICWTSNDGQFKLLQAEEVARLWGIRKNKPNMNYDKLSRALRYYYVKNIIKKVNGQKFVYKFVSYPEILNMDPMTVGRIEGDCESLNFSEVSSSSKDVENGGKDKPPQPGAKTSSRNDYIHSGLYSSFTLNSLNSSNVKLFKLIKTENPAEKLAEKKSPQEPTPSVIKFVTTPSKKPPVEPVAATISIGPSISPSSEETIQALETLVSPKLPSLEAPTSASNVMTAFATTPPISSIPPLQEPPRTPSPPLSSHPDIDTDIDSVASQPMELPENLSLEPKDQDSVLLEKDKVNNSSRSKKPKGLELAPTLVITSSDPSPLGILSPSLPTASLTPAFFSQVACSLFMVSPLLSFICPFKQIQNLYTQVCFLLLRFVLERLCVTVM
The following applies: protein: recombinant; tags: N-terminal GST; dsDNA, one strand shown. In a few lines:
as §1

The target in another test is T4, ETV2 (Homo sapiens, UniProt O00321 1-342).
T4 sequence: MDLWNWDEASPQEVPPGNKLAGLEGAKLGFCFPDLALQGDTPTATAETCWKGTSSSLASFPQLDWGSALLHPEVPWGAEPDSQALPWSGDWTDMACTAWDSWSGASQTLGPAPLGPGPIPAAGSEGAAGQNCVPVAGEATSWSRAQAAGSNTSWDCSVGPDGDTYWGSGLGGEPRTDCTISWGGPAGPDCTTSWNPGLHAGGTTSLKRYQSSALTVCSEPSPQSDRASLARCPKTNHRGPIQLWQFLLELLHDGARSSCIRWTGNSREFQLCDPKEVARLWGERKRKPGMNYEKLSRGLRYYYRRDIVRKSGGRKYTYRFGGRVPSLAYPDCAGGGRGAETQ
The conditions noted are these: protein: recombinant; tags: N-terminal GST; dsDNA, one strand shown. In a few lines: as §1

Another test addresses T5, ELF3 (Homo sapiens, UniProt P78545 1-371).
T5 sequence: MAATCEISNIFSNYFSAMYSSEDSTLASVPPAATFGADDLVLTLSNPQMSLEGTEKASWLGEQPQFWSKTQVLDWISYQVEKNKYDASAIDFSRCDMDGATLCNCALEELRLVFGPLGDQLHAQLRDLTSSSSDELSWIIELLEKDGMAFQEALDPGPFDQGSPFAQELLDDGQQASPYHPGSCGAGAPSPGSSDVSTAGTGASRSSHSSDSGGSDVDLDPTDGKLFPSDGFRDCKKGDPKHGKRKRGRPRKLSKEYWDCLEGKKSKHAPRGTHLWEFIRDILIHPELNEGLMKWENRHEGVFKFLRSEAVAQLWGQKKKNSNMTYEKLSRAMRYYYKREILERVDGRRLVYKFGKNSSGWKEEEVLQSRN
The following applies: protein: recombinant; tags: N-terminal GST; dsDNA, one strand shown. A digest of the protocol:
as §1

A further test concerns the target CRX (Homo sapiens, UniProt O43186 1-299). The following applies: protein: recombinant; tags: N-terminal GST; dsDNA, one strand shown. A digest of the protocol:
as §1

Another test deals with ETV1 (Homo sapiens, UniProt P50549 1-477). The following applies: protein: recombinant; tags: N-terminal GST; dsDNA, one strand shown. In a few lines:
as §1

The target of a further test is T6, ERF (Homo sapiens, UniProt P50548 1-548).
T6 sequence: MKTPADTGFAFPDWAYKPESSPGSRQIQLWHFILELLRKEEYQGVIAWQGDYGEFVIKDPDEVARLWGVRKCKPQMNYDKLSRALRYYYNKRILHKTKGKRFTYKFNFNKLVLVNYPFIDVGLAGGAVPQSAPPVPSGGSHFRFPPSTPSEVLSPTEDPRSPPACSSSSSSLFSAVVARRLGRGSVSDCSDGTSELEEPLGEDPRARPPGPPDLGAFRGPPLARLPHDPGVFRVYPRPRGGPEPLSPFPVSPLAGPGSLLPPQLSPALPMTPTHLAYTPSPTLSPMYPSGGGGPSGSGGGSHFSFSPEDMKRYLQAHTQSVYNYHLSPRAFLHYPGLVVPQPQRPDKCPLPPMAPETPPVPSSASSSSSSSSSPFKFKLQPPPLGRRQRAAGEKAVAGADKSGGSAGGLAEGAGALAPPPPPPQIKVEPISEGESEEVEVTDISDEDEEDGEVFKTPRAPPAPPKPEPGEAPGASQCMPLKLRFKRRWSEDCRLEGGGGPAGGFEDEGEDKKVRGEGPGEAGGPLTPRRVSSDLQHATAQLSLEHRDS
The conditions noted are these: protein: recombinant; tags: N-terminal GST; dsDNA, one strand shown. In a few lines:
as §1

The target in the next test is T7, ETV3L (Homo sapiens, UniProt Q6ZN32 1-361).
T7 sequence: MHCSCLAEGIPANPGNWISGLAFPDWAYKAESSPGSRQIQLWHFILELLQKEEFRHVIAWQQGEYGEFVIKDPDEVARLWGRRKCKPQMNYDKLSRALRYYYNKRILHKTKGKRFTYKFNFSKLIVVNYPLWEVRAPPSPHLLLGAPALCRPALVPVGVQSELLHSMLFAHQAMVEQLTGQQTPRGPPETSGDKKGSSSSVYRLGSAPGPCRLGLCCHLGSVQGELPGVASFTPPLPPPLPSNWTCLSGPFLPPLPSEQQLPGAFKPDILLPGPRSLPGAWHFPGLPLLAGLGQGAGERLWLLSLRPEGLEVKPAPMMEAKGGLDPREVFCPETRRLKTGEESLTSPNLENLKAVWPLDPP
The following applies: protein: recombinant; tags: N-terminal GST; dsDNA, one strand shown. In a few lines: as §1

The target in the next test is T8, ETS2 (Homo sapiens, UniProt P15036 1-469).
T8 sequence: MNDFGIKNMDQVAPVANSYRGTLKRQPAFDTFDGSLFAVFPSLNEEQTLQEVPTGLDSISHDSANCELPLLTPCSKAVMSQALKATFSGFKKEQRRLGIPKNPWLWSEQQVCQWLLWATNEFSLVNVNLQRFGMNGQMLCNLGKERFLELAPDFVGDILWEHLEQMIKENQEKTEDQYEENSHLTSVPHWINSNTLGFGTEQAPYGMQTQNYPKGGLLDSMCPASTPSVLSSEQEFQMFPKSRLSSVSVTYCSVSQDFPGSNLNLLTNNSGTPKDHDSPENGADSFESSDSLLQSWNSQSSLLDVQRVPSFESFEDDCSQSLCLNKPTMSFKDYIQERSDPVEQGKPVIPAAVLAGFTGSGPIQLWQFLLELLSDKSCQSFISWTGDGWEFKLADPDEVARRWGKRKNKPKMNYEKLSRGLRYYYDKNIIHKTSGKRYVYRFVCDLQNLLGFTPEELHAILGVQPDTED
The conditions noted are these: protein: recombinant; tags: N-terminal GST; dsDNA, one strand shown. In a few lines:
as §1

The target of another test is T9, SPDEF (Homo sapiens, UniProt O95238 1-335).
T9 sequence: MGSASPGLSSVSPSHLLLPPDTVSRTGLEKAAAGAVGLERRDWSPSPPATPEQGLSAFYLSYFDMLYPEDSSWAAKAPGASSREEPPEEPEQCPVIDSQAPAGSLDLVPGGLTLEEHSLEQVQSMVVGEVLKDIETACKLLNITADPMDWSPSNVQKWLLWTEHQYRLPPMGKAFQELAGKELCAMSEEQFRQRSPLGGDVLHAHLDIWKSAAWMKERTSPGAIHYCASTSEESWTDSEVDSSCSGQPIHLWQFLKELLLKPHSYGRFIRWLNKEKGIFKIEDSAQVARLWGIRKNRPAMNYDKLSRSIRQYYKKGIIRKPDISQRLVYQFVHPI
The conditions noted are these: protein: recombinant; tags: N-terminal GST; dsDNA, one strand shown. In a few lines: as §1

For the next test, the target named is T10, ETV7 (Homo sapiens, UniProt Q9Y603 1-341).
T10 sequence: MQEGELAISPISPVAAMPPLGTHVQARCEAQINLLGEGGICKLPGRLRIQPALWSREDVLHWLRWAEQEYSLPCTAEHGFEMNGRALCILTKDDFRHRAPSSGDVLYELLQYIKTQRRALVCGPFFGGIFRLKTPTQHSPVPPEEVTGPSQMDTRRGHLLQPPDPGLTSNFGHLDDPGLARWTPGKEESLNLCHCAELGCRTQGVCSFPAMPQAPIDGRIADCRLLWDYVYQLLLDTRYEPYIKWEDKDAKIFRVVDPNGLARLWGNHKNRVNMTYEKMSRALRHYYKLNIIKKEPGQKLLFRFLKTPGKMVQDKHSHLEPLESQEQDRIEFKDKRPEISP
The following applies: protein: recombinant; tags: N-terminal GST; dsDNA, one strand shown. A digest of the protocol: as §1

The next test deals with T11, ELF5 (Homo sapiens, UniProt Q9UKW6-2 1-255).
T11 sequence: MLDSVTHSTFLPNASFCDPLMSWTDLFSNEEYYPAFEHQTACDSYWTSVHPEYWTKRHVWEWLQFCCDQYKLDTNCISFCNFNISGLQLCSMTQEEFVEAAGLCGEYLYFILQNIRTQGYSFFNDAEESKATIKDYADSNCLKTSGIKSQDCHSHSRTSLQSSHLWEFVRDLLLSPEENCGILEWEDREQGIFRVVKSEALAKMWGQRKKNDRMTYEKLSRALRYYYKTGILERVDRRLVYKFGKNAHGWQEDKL
The following applies: protein: recombinant; tags: N-terminal GST; dsDNA, one strand shown. In a few lines:
as §1

For another test, the target named is T12, ETV3 (Homo sapiens, UniProt P41162-2 1-143).
T12 sequence: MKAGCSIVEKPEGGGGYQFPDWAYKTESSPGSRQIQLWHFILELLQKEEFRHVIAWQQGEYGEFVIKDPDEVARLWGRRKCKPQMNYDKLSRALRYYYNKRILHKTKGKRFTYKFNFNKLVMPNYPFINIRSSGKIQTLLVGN
The following applies: protein: recombinant; tags: N-terminal GST; dsDNA, one strand shown. A digest of the protocol: as §1

The next test deals with ETV6 (Homo sapiens, UniProt P41212 1-452). The conditions noted are these: protein: recombinant; tags: N-terminal GST; dsDNA, one strand shown. A digest of the protocol:
as §1

ETV6, sequence (P41212 whole entry): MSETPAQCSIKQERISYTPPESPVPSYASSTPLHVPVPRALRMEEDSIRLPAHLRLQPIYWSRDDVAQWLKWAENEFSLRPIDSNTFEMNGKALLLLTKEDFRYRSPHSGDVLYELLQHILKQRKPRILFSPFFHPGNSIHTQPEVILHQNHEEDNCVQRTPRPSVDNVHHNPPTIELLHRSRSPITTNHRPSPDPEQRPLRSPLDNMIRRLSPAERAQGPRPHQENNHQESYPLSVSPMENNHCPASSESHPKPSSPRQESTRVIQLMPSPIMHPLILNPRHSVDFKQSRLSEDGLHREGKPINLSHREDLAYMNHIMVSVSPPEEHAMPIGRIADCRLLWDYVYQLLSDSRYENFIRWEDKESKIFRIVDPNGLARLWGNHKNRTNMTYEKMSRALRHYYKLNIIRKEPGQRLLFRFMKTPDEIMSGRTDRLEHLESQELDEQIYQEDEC
ETV1, sequence (P50549 whole entry): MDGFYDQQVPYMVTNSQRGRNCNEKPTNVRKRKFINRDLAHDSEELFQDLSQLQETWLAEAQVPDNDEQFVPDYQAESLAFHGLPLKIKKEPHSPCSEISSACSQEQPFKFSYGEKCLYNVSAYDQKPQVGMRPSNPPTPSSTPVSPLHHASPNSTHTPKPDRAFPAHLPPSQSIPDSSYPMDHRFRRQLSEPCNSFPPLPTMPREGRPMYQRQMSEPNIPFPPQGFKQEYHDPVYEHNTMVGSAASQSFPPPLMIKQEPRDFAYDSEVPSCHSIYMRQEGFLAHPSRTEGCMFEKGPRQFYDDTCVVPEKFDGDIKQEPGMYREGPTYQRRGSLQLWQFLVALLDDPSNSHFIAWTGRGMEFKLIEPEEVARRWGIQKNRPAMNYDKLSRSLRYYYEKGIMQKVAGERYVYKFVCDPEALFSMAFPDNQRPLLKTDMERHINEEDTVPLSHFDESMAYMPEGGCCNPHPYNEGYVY
CRX, sequence (O43186 whole entry): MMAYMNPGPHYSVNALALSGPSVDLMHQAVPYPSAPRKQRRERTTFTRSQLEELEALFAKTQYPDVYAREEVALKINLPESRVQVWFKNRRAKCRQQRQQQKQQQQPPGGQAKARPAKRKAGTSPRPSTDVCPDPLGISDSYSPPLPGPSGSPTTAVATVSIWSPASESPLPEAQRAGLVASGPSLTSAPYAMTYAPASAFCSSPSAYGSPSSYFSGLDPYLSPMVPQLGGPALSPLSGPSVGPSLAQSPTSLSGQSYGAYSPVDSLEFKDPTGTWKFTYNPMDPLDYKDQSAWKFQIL
ELF4, sequence (Q99607 whole entry): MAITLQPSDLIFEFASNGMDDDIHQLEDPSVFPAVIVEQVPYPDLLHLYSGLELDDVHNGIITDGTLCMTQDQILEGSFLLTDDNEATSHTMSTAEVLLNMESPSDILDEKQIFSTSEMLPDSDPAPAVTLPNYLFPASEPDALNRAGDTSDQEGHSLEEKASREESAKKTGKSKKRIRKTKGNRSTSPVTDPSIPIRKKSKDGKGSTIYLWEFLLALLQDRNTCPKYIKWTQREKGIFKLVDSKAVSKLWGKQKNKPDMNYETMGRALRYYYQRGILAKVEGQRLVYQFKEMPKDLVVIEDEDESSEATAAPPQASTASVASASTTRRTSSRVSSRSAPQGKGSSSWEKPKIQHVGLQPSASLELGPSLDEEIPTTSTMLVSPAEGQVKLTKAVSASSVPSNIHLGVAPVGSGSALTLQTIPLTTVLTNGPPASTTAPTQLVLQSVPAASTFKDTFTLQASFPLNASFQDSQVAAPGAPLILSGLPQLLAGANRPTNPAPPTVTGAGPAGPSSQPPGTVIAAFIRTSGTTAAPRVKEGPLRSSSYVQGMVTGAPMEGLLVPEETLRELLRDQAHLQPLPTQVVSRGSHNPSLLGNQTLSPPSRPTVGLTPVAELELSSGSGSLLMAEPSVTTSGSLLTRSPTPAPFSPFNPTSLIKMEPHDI

In the case of TGACTT, the binding signal is 1.59 fold enrichment (6-mer frequency, TF over GST control) in the test with FEV; 1.52 fold enrichment (6-mer frequency, TF over GST control) with ETV5; 1.15 fold enrichment (6-mer frequency, TF over GST control) in the test with HSF1; 1.37 fold enrichment (6-mer frequency, TF over GST control) in the test with SPIC; 1.45 fold enrichment (6-mer frequency, TF over GST control) with ELF4; 1.4 fold enrichment (6-mer frequency, TF over GST control) with ELK4. Further, the binding signal was 1.44 fold enrichment (6-mer frequency, TF over GST control) with ETV2; 1.55 fold enrichment (6-mer frequency, TF over GST control) with ELF3; 1.29 fold enrichment (6-mer frequency, TF over GST control) with CRX; 1.47 fold enrichment (6-mer frequency, TF over GST control) with ETV1; 1.45 fold enrichment (6-mer frequency, TF over GST control) with ERF; 1.4 fold enrichment (6-mer frequency, TF over GST control) with ETV3L. Further, the binding signal with ETS2 was 1.53 fold enrichment (6-mer frequency, TF over GST control); with SPDEF, 1.24 fold enrichment (6-mer frequency, TF over GST control); in the test with ETV7 it was 1.48 fold enrichment (6-mer frequency, TF over GST control); with ELF5, 1.56 fold enrichment (6-mer frequency, TF over GST control); with ETV3, 1.46 fold enrichment (6-mer frequency, TF over GST control); with ETV6, 1.39 fold enrichment (6-mer frequency, TF over GST control).
